This assay can be described thus: Primary imaging screen for DUSP6 inhibitors that restore phospho-Erk in transfected HeLa cells, chemical complementation (AID 609). As to conditions: HeLa MKP-3 transfected, phospho-Erk imaging KS statistic; measured here: nuclear pErk red intensity z-score; at 10 µM; stronger effect = higher value; cells stimulated with TPA for 15 min.
In the case of `Cc1cccc(C)c1N1C(=O)C2ON(c3ccccc3)C(c3ccncc3)C2C1=O` (stereo unspecified), the z-score was -0.286.
Turning to `COc1ccc(C2C=C(c3ccc(Cl)cc3)Nc3nc(NC(C)=O)nn32)cc1` (stereo unspecified), the z-score came to 0.747.
Molecule `CC(C)Cc1ccc(C(C)C(=O)O)cc1` (stereo unspecified) displayed a z-score of 0.0811.
In turn, `COCCCNc1nc(-c2ccncc2)nc2ccccc12` came in with a z-score of -0.825.
The molecule `CCCOC(=O)C1[C@H]2C(=O)N(Cc3ccco3)C[C@]23C=C[C@H]1O3` (stereo partly specified) showed a z-score of -0.596.
Regarding `COc1ccc(CNC(=O)[C@H](C)NC(=O)C2CCN(S(=O)(=O)c3ccc(C)cc3)CC2)cc1`, the z-score came out at 0.673.
With `N#C/C(=N\O)c1nc(-c2ccccc2)cs1` the figure was -0.606; with `Oc1ccc(Br)cc1-c1cc(-c2ccccc2F)[nH]n1`, -1.37; with `COc1ccc(/C(O)=C2/C(=O)C(=O)N(CCN3CCOCC3)C2c2ccccn2)cc1OC` (stereo unspecified), 1.12.
`CCOc1ccc(/C(O)=C2/C(=O)C(=O)N(c3nc(C)c(C)s3)C2c2ccco2)cc1` (stereo unspecified) came in with a z-score of 1.89.
Molecule `O=C1C2ON(c3ccccc3)C(c3ccncc3)C2C(=O)N1c1ccccc1` (stereo unspecified) gave a z-score of 0.675.
As for `CCOC(=O)N1CCN(/C=C(\C#N)c2nc3ccccc3s2)CC1`, the z-score was -0.877.
With `CCOc1ccc(C2C(C(=O)c3ccc(C)o3)=C(O)C(=O)N2CCN2CCOCC2)cc1OC` (stereo unspecified) the figure was 0.737; with `CC(C)(C)c1ccc(C(O)CCCN2CCC(C(O)(c3ccccc3)c3ccccc3)CC2)cc1` (stereo unspecified), -1.3.
In the case of `O=C(O)CCCCCN1C(=O)CCC1=O`, the z-score was 0.641.
With `CC(=O)O[C@H]1C(=O)[C@]2(C)[C@H]([C@H](OC(=O)c3ccccc3)[C@]3(O)C[C@H](OC(=O)[C@H](O)[C@@H](NC(=O)c4ccccc4)c4ccccc4)C(C)=C1C3(C)C)[C@]1(OC(C)=O)CO[C@@H]1C[C@@H]2O` the figure was 0.563.

Values taken from PubChem BioAssay.
